Bioassay records as filed in PubChem.
Most compounds without a hit are left out; they make up all but 7.6% or so of the library.
KB-3-1 cytotox – KB-3-1 parental cell cytotoxicity; KB-3-1 viability, CellTiter-Glo ATP luminescence, 72 h; Potency, µM (series often up to 46.1 µM), most hits filed as cytotoxic; actives 1.4% (n = 400,000); further: nearly all actives have a fitted effect of over 60% in size
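Screening of KB-3-1 cells (DMEM, 10% FBS, phenol-red free) ran from lowest to highest compound concentration; after 72 h at 37 °C viability was read luminescently and curves fitted.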
MCF10A rereplic – inducers of DNA re-replication in MCF 10A breast cells. MCF 10A DNA re-replication, Hoechst nuclear intensity, 48 h. Potency, µM (titrated, usually from 46.1 µM), hits mostly activators. actives 2.9% (n = 350,000). AID 624296; further: nearly all actives have a fitted effect of over 50% in size
KCNH2 3.1 block – blocks the human KCNH2 3.1 channel isoform. activity change, % (tested at about 1.8 µM). U2OS KCNH2 3.1, thallium flux FluxOr; stronger effect = lower value. actives 0.95% (n = 340,000);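 active means maximum activity change below -70%; inconclusive means maximum activity change from -70% to -50%; inactive means maximum activity change above -50%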;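 further: thallium influx rate constant from kinetic fluorescence after stimulation buffer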
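FluxOr-based Tl+ influx in U2OS cells transduced with KCNH2 3.1 virus; rate constants normalized to DMSO controls.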
KB-V1 cytotox – KB-V1 MDR subline cytotoxicity; Potency, µM (doses to about 46.1 µM), actives largely listed as cytotoxic; KB-V1 MDR cells viability, CellTiter-Glo, 72 h; AID 1347076; actives 3.4% (n = 400,000); further: nearly all actives have a fitted effect of over 60% in size
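Following 72 h at 37 degrees C with compound, KB-V1 cell viability was read by CellTiter-Glo luminescence, medium being phenol-red-free DMEM plus 10% FBS; concentration-response parameters came from normalized, curve-fitted qHTS data.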
hERG WT inh – KCNH2 (human, wildtype) channel inhibition; Q12809; U2OS, BacMam KCNH2, thallium flux FluxOr; stronger effect = lower value; activity change, % at 1.84 µM; actives 0.37% (n = 340,000); AID 720551;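 active means maximum activity change below -70%; inconclusive means maximum activity change between -70% and -50%; inactive means maximum activity change above -50%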
Target sequence (Q12809 whole entry, looked up): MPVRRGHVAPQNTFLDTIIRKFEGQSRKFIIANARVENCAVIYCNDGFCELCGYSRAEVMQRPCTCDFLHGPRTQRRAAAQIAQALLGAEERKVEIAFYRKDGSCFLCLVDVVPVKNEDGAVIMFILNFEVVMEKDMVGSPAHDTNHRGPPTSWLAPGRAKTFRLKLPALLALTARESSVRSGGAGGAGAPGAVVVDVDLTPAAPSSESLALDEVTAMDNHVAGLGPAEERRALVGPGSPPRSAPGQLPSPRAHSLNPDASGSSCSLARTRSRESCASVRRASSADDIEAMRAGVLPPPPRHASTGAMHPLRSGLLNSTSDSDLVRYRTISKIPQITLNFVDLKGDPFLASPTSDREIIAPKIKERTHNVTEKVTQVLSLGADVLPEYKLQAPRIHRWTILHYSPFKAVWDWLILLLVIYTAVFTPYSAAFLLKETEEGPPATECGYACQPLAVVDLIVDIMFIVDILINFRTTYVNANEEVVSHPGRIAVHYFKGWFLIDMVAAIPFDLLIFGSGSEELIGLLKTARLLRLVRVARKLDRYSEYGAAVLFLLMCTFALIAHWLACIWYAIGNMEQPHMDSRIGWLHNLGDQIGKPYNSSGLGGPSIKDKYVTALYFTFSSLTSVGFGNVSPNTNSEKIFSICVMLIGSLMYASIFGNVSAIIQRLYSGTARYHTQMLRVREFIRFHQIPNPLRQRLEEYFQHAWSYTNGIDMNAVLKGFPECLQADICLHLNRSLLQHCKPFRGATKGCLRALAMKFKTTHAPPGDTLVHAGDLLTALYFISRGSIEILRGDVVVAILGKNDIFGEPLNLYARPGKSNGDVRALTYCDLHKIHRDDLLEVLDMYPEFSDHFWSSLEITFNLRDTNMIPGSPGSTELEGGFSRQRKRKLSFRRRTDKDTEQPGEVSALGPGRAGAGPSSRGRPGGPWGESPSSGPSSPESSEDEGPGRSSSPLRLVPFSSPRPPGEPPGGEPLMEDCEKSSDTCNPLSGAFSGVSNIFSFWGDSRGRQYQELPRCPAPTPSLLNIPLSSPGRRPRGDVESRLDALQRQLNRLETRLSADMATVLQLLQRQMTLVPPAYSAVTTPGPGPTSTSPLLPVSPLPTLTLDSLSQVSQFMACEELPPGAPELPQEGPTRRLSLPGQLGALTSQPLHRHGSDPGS
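U2OS cells were transduced with wild-type KCNH2 virus (2.03 x 10^8 / mL) for 4 h at room temperature, then cultured overnight at 37 C. Thallium flux was read with FluxOr dye. Rate constants were normalized to DMSO controls.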
SW480 rerep – inducers of DNA re-replication in SW480 colon cancer cells; SW480 DNA re-replication, Hoechst DNA content imaging, 48 h; Potency, µM (titrated, usually from 46.1 µM), usual class: activators; actives 1.8% (n = 340,000); AID 624297; further: nearly all actives have a fitted effect of over 55% in size
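Readout is total intensity of Hoechst-stained nuclei, excited at 405 nm and collected at 500-530 nm. Compound treatment lasted 48 hr at 37 C in 5% CO2 before staining.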
Large screens that a line does not name were inactive. Unless noted, the call rests on the fitted dose curve; in most records, active means well fitted curve in the direction sought with a large enough effect; inconclusive means small, poorly fitted or top-dose-only effect, or another doubt; inactive means no such curve, though single readings can be large; an effect the other way counts as inactive or inconclusive.

CC(C)NC(=O)Cn1ncn2c(cc3cc(F)ccc32)c1=O	none (no result: MCF10A rereplic, KCNH2 3.1 block, hERG WT inh, SW480 rerep)
Cc1ccc(-n2c(SCC(=O)Nc3ccc4cn[nH]c4c3)nnc2-c2ccco2)cc1	KCNH2 3.1 block -112
COc1ccc(CNC(=O)CCCN2C(=O)CSc3c2c(C)nn3-c2ccccc2)c(OC)c1	KB-V1 cytotox inconclusive (no result: MCF10A rereplic, KCNH2 3.1 block, hERG WT inh, SW480 rerep)
O=C(Oc1c(Cl)cc(Cl)c2cccnc12)N1CCOCC1	none
C=CCn1c(=N)c(C(=O)NCCCOC)cc2c(=O)n3cc(C)ccc3nc21	MCF10A rereplic 8.2µM, KB-V1 cytotox inconclusive, SW480 rerep inconclusive
O=C(C1CCN(S(=O)(=O)c2cccs2)CC1)N1CCCCC1	none
COc1ccc(-c2ccc(SC)nn2)cc1	KB-3-1 cytotox 8.2µM, KB-V1 cytotox 9.2µM
CCCCCOc1ccc(CSC(=N)N)cc1[N+](=O)[O-]	KB-3-1 cytotox inconclusive, MCF10A rereplic inconclusive, KCNH2 3.1 block -96, KB-V1 cytotox 18µM, SW480 rerep inconclusive
COc1ccc(C2=NN(c3nc(-c4ccccc4)c(CC(=O)O)s3)C(c3ccco3)C2)cc1 (configuration not stated)	MCF10A rereplic 21µM, SW480 rerep inconclusive
Cc1ccc(OCc2cc(C(=O)N(C)CCc3nc4ccccc4[nH]3)no2)cc1C	MCF10A rereplic 21µM, KCNH2 3.1 block inconclusive, SW480 rerep inconclusive
COc1ccc(C(=O)NCC(c2cccnc2)N2CCN(c3ccccc3)CC2)cc1 (configuration not stated)	KB-3-1 cytotox inconclusive (no result: MCF10A rereplic, KCNH2 3.1 block, hERG WT inh, SW480 rerep)
CCn1c(C)cc(C(=O)COC(=O)c2ccccc2[N+](=O)[O-])c1C	KB-V1 cytotox 26µM
COc1ccccc1CN(C)CC(=O)NC(=O)NC1CCCCC1	MCF10A rereplic inconclusive, KB-V1 cytotox inconclusive
Cc1ccc(-n2cccn2)c(CN2CCC(CO)(CCc3ccccc3)CC2)c1	KCNH2 3.1 block -96
CCS(=O)(=O)N1Cc2ccccc2CC1C(=O)Nc1nnc(C2CC2)s1 (configuration not stated)	KB-V1 cytotox inconclusive
CCOC(=O)/C(C#N)=C1\CC2CCC1(C)C2(C)C (configuration not stated)	SW480 rerep inconclusive
Cc1cc(C)n(-c2nnc(SCC(=O)NC3CCCC3)c3ccccc23)n1	none
CN(C)S(=O)(=O)c1ccc(C(=O)Nc2nc(-c3cc4ccccc4o3)cs2)cc1	MCF10A rereplic 4.6µM
O=C(Nc1nnc(CCc2ccccc2)s1)c1cccc(F)c1	none
Cc1ccc(C(=O)NNC(=O)c2ccc(S(=O)(=O)N3CCCCC3)cc2)cc1	MCF10A rereplic inconclusive, SW480 rerep 16µM
Cn1c(=O)c2c(=O)cc(N)[nH]c2n(C)c1=O	none
COc1cc(SC)ccc1C(=O)NCCOc1ccc(C)c(C)c1	KB-V1 cytotox 16.4µM
O=C(NC1CCOCC1)C1CCC(=O)N(Cc2ccc(Cl)cc2)C1 (configuration not stated)	KB-3-1 cytotox inconclusive, SW480 rerep 9.2µM (no result: KCNH2 3.1 block)
CC(C)=C1C2CCC1C1C(=O)N(CCc3ccccc3)C(=O)C21 (configuration not stated)	KB-V1 cytotox 10µM
CCc1ccc2[nH]c(C(=O)Nc3ccc4c(c3)OCO4)cc2c1	MCF10A rereplic inconclusive, SW480 rerep inconclusive
Cc1ccnc(N2C3CCC2CC(O)(c2ccccc2)C3)n1 (configuration not stated)	none
Cc1ccnc(NC(=O)CCC(=O)N(CC(=O)NC(C)(C)C)c2ccc(F)c(Cl)c2)c1	KCNH2 3.1 block -87.4
CC(C)N(CCCNC(=O)C1CCC(CNS(=O)(=O)c2ccccc2)CC1)Cc1ccccc1 (configuration not stated)	MCF10A rereplic inconclusive
CCCn1nc(NC(=O)COC)c2cc3cccc(C)c3nc21	none
O=C1CCN(CCc2ccccc2)CCN1[C@H](CO)Cc1ccccc1	none (no result: KCNH2 3.1 block, hERG WT inh)
CNC(=O)CSc1nnc(-c2ccco2)n1-c1ccc(C)cc1	none
COc1cccc(Oc2c(C)oc3c(CN4CCCC4)c(O)ccc3c2=O)c1	none
CC(=O)c1cccc(NC(=O)C(C)OC(=O)CCn2c(C)csc2=O)c1 (configuration not stated)	none
CCOC(=O)c1c(NC(=O)c2ccc(C)cc2)sc2c1CCCCC2	none (no result: MCF10A rereplic, KCNH2 3.1 block, hERG WT inh, SW480 rerep)
COc1cc2c(cc1OC)C(=O)N1[C@H]3c4ccccc4OC[C@@H]3[C@H](c3ccccc3)[C@]1(C)C(=O)N2	KB-V1 cytotox inconclusive, SW480 rerep inconclusive
Cc1cc(C)n2nc(C(=O)Nc3ccn(Cc4ccccc4C)n3)cc2n1	none
COc1ccccc1C1CCN(c2cc(O)ccc2[N+](=O)[O-])CC1	MCF10A rereplic 16µM, KB-V1 cytotox inconclusive
COC(=O)C1CC2=C(CCC2=O)N(c2ccccc2)C1=O (configuration not stated)	none
CC(C)(C)n1nc(-c2ccc(Cl)cc2)c2c(N)ncnc21	KB-3-1 cytotox inconclusive, MCF10A rereplic inconclusive, KB-V1 cytotox 21µM
COc1ccccc1Oc1nnnn1-c1ccc(C(N)=O)cc1	KCNH2 3.1 block -85.2
COc1ccc(C(CNC(=O)c2cc3c(s2)CCC(C)C3)N2CCCC2)cc1 (configuration not stated)	KB-3-1 cytotox 21µM, MCF10A rereplic inconclusive, SW480 rerep inconclusive
CCN(C[C@H]1N[C@@](CC)(C(=O)OC)[C@H]2C(=O)N(Cc3ccccc3)C(=O)[C@@H]12)C(=O)Nc1ccc(C(F)(F)F)cc1	KCNH2 3.1 block -75.3
CCCC(NC(=O)C(C)N1CCN(S(=O)(=O)c2ccccc2)CC1)c1ccccc1 (configuration not stated)	KB-V1 cytotox 7.3µM
Cc1ccc(S(=O)(=O)N2CCN(CC(=O)Nc3ccc4c(c3)CCC4)CC2)cc1C	KB-3-1 cytotox inconclusive, KB-V1 cytotox 2.9µM
